Measured values taken from PubChem BioAssay (NCATS).
Records with an inconclusive call do not appear. A call without a number means that no potency is given here. A structure can be active in one record and inactive in another. A number with no mark means an inactive call. The source made the active and inactive calls. The call rests on the fitted dose curve; in most records, active means well fitted curve in the direction sought with a large enough effect; inconclusive means small, poorly fitted or top-dose-only effect, or another doubt; inactive means no such curve, though single readings can be large; an effect the other way counts as inactive or inconclusive.

How the values were obtained:
[1] = Quantitative highthroughput screen to assess conditional lethalithy of NOMO1 cells grown in RPMI1640 with untreated serum (RPMI+s) (AID 1963876); further: nearly all actives have a fitted effect of over 35% in size
Outline: (§1)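 Each medium arm—HPLM with 10% dialyzed FBS, or RPMI1640 with 5 mM glucose and 10% untreated or dialyzed FBS—was screened against an 11-point, 3-fold compound titration for 48 h at 37 °C, with CellTiter-Glo luminescence as endpoint.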

[2] = Quantitative highthroughput screen to assess conditional lethalithy of NOMO1 cells grown in RPMI1640 with dialyzed fetal bovine serum (RPMI+ds) (AID 1963877); further: nearly all actives have a fitted effect of over 30% in size; on viability: series mostly up to about 46 µM
Outline: as §1

[3] = Quantitative highthroughput screen to assess conditional lethalithy of NOMO1 cells grown in Human Plasma-Like Medium with dialyzed fetal bovine serum (HPLM+ds) (AID 1963878); further: nearly all actives have a fitted effect of over 35% in size
Outline: as §1

[4] = Quantitative highthroughput screen to assess conditional lethalithy of P12 Ichikawa cells grown in Human Plasma-Like Medium with dialyzed fetal bovine serum (HPLM+ds) (AID 1963879); settings: Potency: viability; further: nearly all actives have a fitted effect of over 35% in size; on viability: series mostly up to about 46 µM
Outline: as §1

[5] = Quantitative highthroughput screen to assess conditional lethalithy of SEM cells grown in Human Plasma-Like Medium with dialyzed fetal bovine serum (HPLM+ds) (AID 1963882); further: nearly all actives have a fitted effect of over 35% in size; on viability: series mostly up to about 46 µM
Outline: as §1

[6] = Quantitative highthroughput screen to assess conditional lethalithy of P12 Ichikawa cells grown in RPMI1640 with dialyzed fetal bovine serum (RPMI+ds) (AID 1963880); settings: Potency: P12-Ichikawa viability; further: nearly all actives have a fitted effect of over 35% in size
Outline: as §1

[7] = Quantitative highthroughput screen to assess conditional lethalithy of P12 Ichikawa cells grown in RPMI1640 with untreated serum (RPMI+s) (AID 1963881); settings: Potency: viability; further: nearly all actives have a fitted effect of over 35% in size; on viability: series mostly up to about 46 µM
Outline: as §1

[8] = Quantitative highthroughput screen to assess conditional lethalithy of SEM cells grown in RPMI1640 with unreated serum (RPMI+s) (AID 1963883); further: nearly all actives have a fitted effect of over 35% in size
Outline: as §1

[9] = Quantitative highthroughput screen to assess conditional lethalithy of SEM cells grown in RPMI1640 with dialyzed fetal bovine serum (RPMI+ds) (AID 1963884); further: nearly all actives have a fitted effect of over 35% in size; on viability: series mostly up to about 46 µM
Outline: as §1

[10] = Cellular viability qHTS for adrenocortical cancer (ACC) cell line SW-13 (AID 1963989); settings: SW-13 ACC cells viability, CellTiter-Glo, 48 h; activity (max response): hits give low values; further: nearly all actives have a fitted effect of over 65% in size;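 on activity (max response): cells grown in serum-free medium with ITS supplement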
Outline: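 Viability was read as CellTiter-Glo luminescence after 48 h compound treatment (up to 46 uM final) of SW-13 cells grown serum-free; titration curves were fit with a four-parameter logistic model to give IC50 and efficacy.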

[11] = Cellular viability qHTS for adrenocortical cancer (ACC) cell line NCI-H295R (AID 1963990); further: nearly all actives have a fitted effect of over 60% in size
Outline: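 CellTiter-Glo ATP luminescence, read 48 h after compound addition, measured viability of NCI-H295R adrenocortical cells grown serum-free with ITS. Final concentrations spanned up to 46 uM. Data normalized to DMSO and doxorubicin, fitted for IC50 and maximal response.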
Potency means the concentration at half of the fitted maximal effect.

Row | SMILES | Potency [1] | Potency [2] | Potency [3] | Potency [4] | Potency [5] | Potency [6] | Potency [7] | Potency [8] | Potency [9] | Potency [10] | activity (max response) [10] | Potency [11]
1 | C=C1C(=CC=C2CCC[C@]3(C)[C@@H]([C@H](C)CCCC(C)(C)O)CC[C@@H]23)C[C@@H](O)C[C@@H]1O | inactive | inactive | inactive | inactive | inactive |  |  |  |  |  |  | 
2 | COc1ccc2ccc(=O)oc2c1CC=C(C)C | inactive | inactive | inactive |  | inactive |  |  |  |  |  |  | 
3 | Cc1ccc(-c2cc(C(F)(F)F)nn2-c2ccc(S(N)(=O)=O)cc2)cc1 | inactive | inactive | inactive |  | inactive | inactive | inactive | inactive | inactive | 23.1 µM (active) | -6.62% | inactive
4 | Cc1nc(NC(=O)N2CCC[C@@H]2C(N)=O)sc1-c1ccnc(C(C)(C)C(F)(F)F)c1 | 2.96 µM (active) | 2.64 µM (active) | 2.64 µM (active) |  | 1.48 µM (active) | 5.9 µM (active) | 3.32 µM (active) |  | 2.96 µM (active) |  |  | 
5 | CC(C)(C)OC(=O)N[C@H]1CCCCCC=C[C@@H]2C[C@@]2(C(=O)NS(=O)(=O)C2CC2)NC(=O)[C@@H]2C[C@@H](OC(=O)N3Cc4cccc(F)c4C3)CN2C1=O | inactive | inactive | inactive |  | inactive | inactive | inactive | inactive | inactive |  | 8.79% | inactive
6 | O=C(NOC[C@H](O)CO)c1ccc(F)c(F)c1Nc1ccc(I)cc1F | 0.187 µM (active) | 0.0332 µM (active) | 0.148 µM (active) | 20.9 µM (active) | 7.43 µM (active) |  |  | 11.8 µM (active) | 11.8 µM (active) |  |  | 
7 | CO[C@H]1C(=O)[C@]2(C)[C@@H](OC)C[C@H]3OC[C@@]3(OC(C)=O)[C@H]2[C@H](OC(=O)c2ccccc2)[C@]2(O)C[C@H](OC(=O)[C@H](O)[C@@H](NC(=O)OC(C)(C)C)c3ccccc3)C(C)=C1C2(C)C | 0.0132 µM (active) | 0.0132 µM (active) | 0.0021 µM (active) |  |  |  | 0.0148 µM (active) | 0.0042 µM (active) |  |  |  | 0.0079 µM (active)
8 | CC(C)CN(C[C@@H](O)[C@H](Cc1ccccc1)NC(=O)O[C@H]1CO[C@H]2OCC[C@H]21)S(=O)(=O)c1ccc(N)cc1 | inactive | inactive | inactive |  | 3.72 µM (active) |  |  |  |  |  |  | 
9 | O=C1NC(=O)C(=Cc2ccc3c(c2)OC(F)(F)O3)S1 | inactive | inactive | inactive |  | inactive | inactive | inactive |  | inactive |  |  | 
10 | OC1CCC(Nc2ncc3nc(Nc4c(F)cc(F)cc4F)n([C@@H]4CCOC4)c3n2)CC1 (some centres undefined) | inactive | inactive | inactive |  | inactive | inactive | inactive |  | inactive |  |  | inactive
11 | N=C1SC(=Cc2ccc(-c3ccc4c(c3)C(=O)NC4=O)o2)C(=O)N1c1ccc(Br)cc1 | inactive | inactive | inactive |  |  | inactive | inactive | 13.2 µM (active) |  |  |  | 
12 | COc1ccc2cc1Oc1ccc(cc1)C[C@H]1c3cc(c(OC)cc3CCN1C)Oc1c(OC)c(OC)cc3c1[C@H](C2)N(C)CC3 | inactive | inactive | inactive |  | inactive |  |  |  |  |  |  | 
13 | C[C@@H]1[C@H](C)CC[C@]2(C(=O)O)CC[C@]3(C)C(=CC[C@@H]4[C@@]5(C)C[C@@H](O)[C@H](O)[C@@](C)(CO)[C@H]5CC[C@]43C)[C@@H]12 | inactive | inactive | inactive |  |  | inactive | inactive |  |  |  |  | 
14 | O=C1Nc2ccc(I)cc2C1=Cc1cc(Br)c(O)c(Br)c1 | inactive | inactive | inactive |  | inactive | inactive | inactive |  | 18.7 µM (active) |  |  | 
15 | C[C@]12CCC3c4ccc(O)cc4CCC3C1CCC2=O (some centres undefined) | inactive | inactive | inactive | inactive |  |  | inactive | inactive |  |  | -21% | inactive
16 | c1cc(CN2CCCNCCNCCCNCC2)ccc1CN1CCCNCCNCCCNCC1 | inactive | inactive | inactive |  | inactive | inactive | inactive | inactive | inactive |  |  | inactive
17 | CCC(=O)OCC(=O)[C@@]1(OC(=O)CC)[C@@H](C)C[C@@H]2[C@H]3CCC4=CC(=O)C=C[C@]4(C)[C@@]3(F)[C@@H](O)C[C@@]21C | 7.43 µM (active) | 5.9 µM (active) | 1.66 µM (active) |  |  | 2.35 µM (active) | 4.69 µM (active) |  |  |  |  | 
18 | O=C(N[C@H](CO)[C@H](O)c1ccc([N+](=O)[O-])cc1)C(Cl)Cl | inactive | inactive | inactive |  | inactive |  | 20.9 µM (active) |  | inactive |  | -5.45% | inactive
19 | CC1(C)OC2CC3C4CC(F)C5=CC(=O)C=CC5(C)C4C(O)CC3(C)[C@]2(C(=O)CO)O1 (some centres undefined) | inactive | inactive | inactive |  | 2.35 µM (active) |  |  |  |  |  |  | 
20 | CO[C@H]1C[C@@H]2CC[C@@H](C)[C@@](O)(O2)C(=O)C(=O)N2CCCC[C@@H]2C(=O)O[C@H]([C@@H](C)C[C@@H]2CC[C@H](O)[C@H](OC)C2)CC(=O)[C@H](C)C=C(C)[C@@H](O)[C@@H](OC)C(=O)[C@H](C)C[C@H](C)C=CC=CC=C1C | inactive | inactive | inactive |  |  |  |  |  |  |  |  | 28.2 µM (active)
